Reference: PubChem BioAssay (NCI)
Compounds without any hit were thinned out: in the full panel of roughly 83,000, 20% have a hit.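 Negative percent growth values reflect cell death: -40 means 40% of the cells present at the start died, and -100 means all died.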 Values without a mark were called inactive. Calls of active or inactive are those of the source. Rule for the calls: active = growth percent below 10; inactive = the rest.

Legend:
Assay in all cases: NCI-60 one-dose screen, 48 h (100 = growth as untreated, 0 = no growth, -100 = all killed)
BT-549 breast = settings: 10 µM unless noted
MDA-MB-435 melanoma = settings: 10 µM unless noted
SW-620 colon = settings: 10 µM unless noted
MCF7 breast = settings: 10 µM unless noted
HCT-116 colon = settings: 10 µM unless noted
KM12 colon = settings: 10 µM unless noted
HCC-2998 colon = settings: 10 µM

SMILES | growth (BT-549 breast) | growth (MDA-MB-435 melanoma) | growth (SW-620 colon) | growth (MCF7 breast) | growth (HCT-116 colon) | growth (KM12 colon) | growth (HCC-2998 colon)
Nc1nc(N)c2cc(CNc3ccc(C(=O)NC(CC(=O)O)C(=O)O)cc3)ccc2n1 (centres undefined) | 57.7% | 37.8% | 25.2% | 17.3% | 22.4% | 33.8% | –
COc1cc(OC)c(C(=O)/C=C/c2cc3c(cc2OCc2ccccc2)OC(C)(C)CC3)cc1CC=C(C)C | 27.2% | 35.9% | 25.5% | 28.8% | 28.5% | 42.4% | –
CS(=O)(=O)N1CCc2c(-c3cnc(N)nc3)nc(N3CCOCC3)nc21 | -7.63% (active) | 2.21% (active) | 24.3% | 6.89% (active) | 20.4% | 8.03% (active) | –
CCc1ccc(C2=C(O)C(=O)C(c3ccc(CC)cc3)=C(O)C2=O)cc1 | -23% (active) | 3.73% (active) | 2.8% (active) | 2.11% (active) | 1.12% (active) | -1.36% (active) | –
Fc1ccc(NCc2cn(-c3ccccc3)nc2-c2ccc(OCc3ccccc3)cc2)cc1Cl | 89.6% | 102% | 108% | 94.1% | 76.8% | 98% | 102%
CN(C[C@@H]1COCCO1)S(=O)(=O)Nc1ccc2ccc3ncc(-c4cnn(C)c4)cc3c(=O)c2c1 | 28.1% | 44.7% | 37% | 36.3% | 24.1% | 10.2% | 74.1%
O=C(c1ccc(F)c(F)c1Nc1ccc(I)cc1F)N1CC(O)([C@@H]2CCCCN2)C1 | 47.1% | 21% | 17.5% | 14.1% | 5.24% (active) | 12.1% | -51.9% (active)
COc1ccc(CCCc2c3[n+](cc4c(OC)c(OC)ccc24)CCc2cc4c(cc2-3)OCO4)cc1 | 41.8% | 39.7% | 68.9% | 93.7% | 59.2% | 30.8% | 74%
CN1CCN(c2nc(NCCNc3ccnc4cc(Cl)ccc34)c3ccccc3n2)CC1 | 28.3% | -11.4% (active) | 26.5% | 36% | 6.36% (active) | 29.2% | 9.65% (active)
Cc1ncc(-c2ccnc(Nc3ccc(S(C)(=O)=O)cc3)n2)n1C(C)C | -11.4% (active) | -45.2% (active) | 0.356% (active) | 2.6% (active) | -0.0408% (active) | -68.7% (active) | -15.6% (active)
COC(=O)CNC(=O)[C@@H](OC)[C@@H]1Cc2cc3cc(OC4CC(OC5CC(O)C(O)C(C)O5)C(O)C(C)O4)c(C)c(O)c3c(O)c2C(=O)[C@H]1OC1CC(OC2CC(OC3CC(C)(O)C(O)C(C)O3)C(O)C(C)O2)C(O)C(C)O1 (some centres undefined) | -44.3% (active) | -39.2% (active) | 12.7% | 7.64% (active) | 3.52% (active) | 6.86% (active) | -42.3% (active)
C=CC(=O)N(C)[C@H]1C[C@H]2OC(C)(C1OC)n1c3ccccc3c3c4c(c5c6ccccc6n2c5c31)C(=O)NC4 (some centres undefined) | -70.4% (active) | 6.02% (active) | 10.3% | 12.5% | -48.4% (active) | 9.67% (active) | -48.1% (active)
CN(C)CCOC(=O)Nc1nc2ccc(Sc3ccccc3)cc2[nH]1 | 48.4% | -54.2% (active) | 23% | 22.7% | 30.9% | 20.8% | 61.3%
O=C(Nc1ccc(N=Nc2ccccc2)cc1)c1cccc2ccccc12 | 53.5% | -17.2% (active) | 40% | 42% | 36.1% | 47.7% | 78.5%
O=C(Cc1ccc(/C=C/C(=O)c2ncc[nH]2)cc1)Nc1ccc(S(F)(F)(F)(F)F)cc1 | 64.3% | 56.1% | 10.4% | 12.4% | -73.6% (active) | 8.06% (active) | 78.9%
CC(=Nc1ccccc1)C1=C(O)C(Cc2ccc(O)cc2)NC1=O (centres undefined) | 15.2% | -8.69% (active) | 15.6% | 10% | 3.3% (active) | -35.5% (active) | –
CCOc1cccc(/C=N/NC(=O)c2ccccc2Nc2ccnc(C(F)(F)F)c2)c1O | 26.4% | 29.8% | 32.3% | 2.99% (active) | 14.7% | 33.2% | 48.6%
COc1ccc2c(c1)cn1c3ccc(O)cc3nc(N)c21 | – | -16.6% (active) | 26.8% | 17.2% | 18% | 27.1% | 22.5%
COC(=O)[C@@H](C)CNS(=O)(=O)N(c1cc(C(F)(F)F)cc(C(F)(F)F)c1)C1CCN(Cc2ccc(F)cc2)CC1 | 89.6% | 76.8% | 73.9% | 48.7% | 43.4% | 51% | -65.3% (active)
Cc1c(N)ccc(-c2ccc(N)c(C)c2S(=O)(=O)O)c1S(=O)(=O)O | – | 114% | 109% | 108% | 101% | 116% | 102%
COCCOc1cnc2ccn([C@H](C)c3nnc4c(F)cc(-c5cnn(C)c5)cn34)c(=O)c2c1 | 105% | 60% | 35.5% | 103% | 99.9% | 28.3% | –
COc1cnc2c(c1)C(=O)c1c-2n(CCCN2CCC(N)CC2)c(=O)c2cc([N+](=O)[O-])ccc12 | 76.7% | 85.9% | 37.2% | 25.3% | 36.4% | 44.6% | 69.3%
COc1cc2nccc(Oc3ccc(NC(=O)Nc4cc(C)on4)c(Cl)c3)c2cc1OC | 19.6% | 14.8% | 10.7% | 22.8% | -4.79% (active) | 11.4% | 56.6%
CCCCN1C(=O)c2cccc3c(-c4ccc5c(c4)ncn5C4CCCCC4)ccc(c23)C1=O | 99.4% | 109% | 107% | 96.7% | 91.7% | 92.2% | 102%
COc1cc2c(Oc3ccc4[nH]c(C)cc4c3F)ncnc2cc1OCCCN1CCCC1 | 85.5% | 99.6% | 102% | 89.8% | 89.3% | 96.7% | 102%
CCc1cc2c(cc1N1CCC(N3CCOCC3)CC1)C(C)(C)c1[nH]c3cc(C#N)ccc3c1C2=O | -19.3% (active) | 5.08% (active) | 2.54% (active) | 13.8% | -7.97% (active) | 4.1% (active) | 5.22% (active)
